Data on 40 compounds can be found in PubChem BioAssay (Tox21).

Records with an inconclusive call do not appear. Entries that show only a call come without a potency. Active and inactive are the calls of the source. Calls follow the shape of the dose curve; as a rule, active = well fitted inhibition curve with a large enough effect in the repeat runs; inconclusive = weak or mixed curves; inactive = no such curve, though single readings can be large or run the other way.

This assay is described as follows: qHTS assay to identify small molecule antagonists of the thyroid receptor (TR) signaling pathway (AID 743065). Also: nearly all actives have a fitted effect of over 55% in size. As to conditions: GH3.TRE-Luc, T3-stimulated luciferase inhibition, 23.5 h; series mostly up to 70.3 µM. The text has this: U.S. Tox21 Program National Center for Advancing Translational Sciences [NCATS] NIH Chemical Genomics Center [NCGC] U.S. Environmental Protection Agency [EPA] National Institutes of Environmental Health Sciences [NIEHS] National Toxicology Program [NTP] U.S. Food and Drug Administration [FDA] Tox21 Assay Overview: Thyroid receptor (TR), a nuclear hormone receptor, plays an important role in development, proliferation, differentiation, metabolism, brain function, and cardiovascular system. […] To profile the Tox21 10K compound library in TR signaling, a cell-based GH3-TRE-Luc assay (GH3.TRE-Luc cell line, developed by the laboratory of Dr. Albertinka J. Murk, Wageningen University) was used to measure the inhibition of TR. GH3 (rat pituitary tumor) cells stably expressing a TR activity sensor consisting of two TR response elements and a luciferase reporter gene.
Tox21 Assay Protocol Summary: GH3.TRE-Luc cells were dispensed at 1500 cells/4 uL/well into 1536-well white solid bottom plates using a Multidrop Combi dispenser (Thermo Fisher Scientific Inc., Waltham, MA). After the assay plates were incubated at 37 C for 4 hours, 23 nL of library compound or DMSO controls was transferred to the assay plates by a pintool station (Kalypsys, San Diego, CA), followed by addition of 1 ul of T3 (1 nM, final concentration in the wells) to stimulate TR transactivation. The assay plates were incubated at 37 C for 23.5 h, and then 1 uL of CellTiter-Fluor reagent (Promega, Madision, WI) of measuring cytotoxicity was added to each well using a Bioraptr Flying Reagent Dispenser (FRD) workstation (Beckman Coulter, Indianapolis, IN, USA). The plates were incubated at 37 C and 5% CO2 for additional 30 min, and fluorescence intensity was measured by a ViewLux plate reader (PerkinElmer, Shelton, CT). For measuring luciferase reporter gene activity, 4 uL of ONE-Glo Luciferase Assay reagent (Promega) was added to each well using a Bioraptr FRD (Beckman Coulter), followed by 30 min incubation at room temperature. The luminescence intensity of plates was recorded by a ViewLux plate reader (PerkinElmer, Shelton, CT).
As to `COC(C)(C)CC(C)=O`, the Potency result is “inactive”.
For `CC[C@@]1(c2ccccc2)NC(=O)N(C)C1=O`, the Potency result was “inactive”.
Still for that read-out and setting: under `CCN1CCN(C(=O)N[C@@H](C(=O)N[C@@H]2C(=O)N3[C@@H]2SC(C)(C)[C@H]3C(=O)O)c2ccccc2)C(=O)C1=O` stands “inactive”.
For the compound `CC(=O)Oc1ccc(C(C)=O)cc1`, the Potency entry was “inactive”.
In the case of `O=C(O)Cc1c(Cl)ccc(Cl)c1Cl`, the Potency result is “inactive”.
Consider `O=C1Nc2ccccc2C1=O`, for which the Potency result is “inactive”.
Same read-out and setting: next, `O=S(=O)(O)CC(O)CCl` (stereo not given): “inactive”; `CC/C=C\CCCCCCCCCCOC(C)=O`: “inactive”.
Take `O=C(O)CCC(=O)Nc1ccc(S(=O)(=O)Nc2nccs2)cc1`: the Potency result was “inactive”.
Regarding `C=C(C)C(=O)OCCOC1CC2CC1C1C=CCC21` (stereo not given), the Potency result was “inactive”.
For the compound `C/C=C(\C)C(=O)OC/C=C(\C)CCC=C(C)C`, the Potency entry was “inactive”.
In the case of `CC(CC(=O)Cl)CC(C)(C)C` (stereo not given), the Potency result was “inactive”.
The same measure, in the same setting: next, `CCCCN=C(N)N=C(N)N`: “inactive”; `CCCCS`: “inactive”.
On to `CCNC(=O)C(C)OC(=O)Nc1ccccc1` (stereo not given), for which the Potency result is “inactive”.
On to `CC(=O)c1ccc2ccc3ccccc3c2c1`, for which the Potency result was “inactive”.
`C[n+]1ccccc1/C=N/O`: the Potency result is “inactive”.
Same read-out and setting: next, `C=CC(C)(CCC=C(C)C)OC(=O)C(C)C` (stereo not given): “inactive”; `CC(C)(C)c1ccc(N)cc1`: “inactive”.
With `C/C=C(\C)C=O`, the Potency entry was “inactive”.
As to `CCCCCCCCC1CO1` (stereo not given), the Potency entry is “inactive”.
As for `CC(O)CCCCn1c(=O)c2c(ncn2C)n(C)c1=O` (stereo not given), the Potency entry is “inactive”.
Regarding `CCOC(=O)[C@H](CCc1ccccc1)N[C@H]1CS[C@H](c2cccs2)CN(CC(=O)O)C1=O`, the Potency result was “inactive”.
For `CSC(=O)c1cccc2nnsc12`, the Potency result was “inactive”.
With `COc1cc(NS(=O)(=O)c2ccc(N)cc2)ncn1`, the Potency result was “inactive”.
With `CCCc1ccc(O)c(OC)c1`, the Potency result is “inactive”.
Take `O=C(c1ccccc1)c1cccc(O)c1`: the Potency entry is “inactive”.
With `N#Cc1ccccc1C#N`, the Potency result was “inactive”.
Regarding `NC(=O)CC[C@@H](N)C(=O)O`, the Potency entry is “inactive”.
As to `CCCC(=O)C(CC)Sc1ccoc1C` (stereo not given), the Potency result is “inactive”.
Turning to `Cc1nc2ccc(Cl)cc2[nH]1`, the Potency result was “inactive”.
For `COCc1nnc(-c2ccc[n+]([O-])c2)n1-c1c(Cl)c(Cl)cc2[nH]c(=O)c(=O)[nH]c12`, the Potency entry was “inactive”.
On the same count and under the same terms, under `CN(C)CCc1c[nH]c2ccc(C[C@H]3COC(=O)N3)cc12` stands “inactive”.
For the compound `CN(C)CCC[C@@]1(c2ccc(F)cc2)OCc2cc(C#N)ccc21`, the Potency result is “inactive”.
As to `c1cc2ccc3ccc4ccc5cccc6c(c1)c2c3c4c56`, the activity, negative = inhibition was 1.62% [at 3.79 µM] (inactive).
For the compound `CC(C)OC(=O)C(C(=O)OC(C)C)=C1SC=CS1`, the Potency result was “inactive”.
Regarding `CC(=O)OC/C=C(/C)CCC=C(C)C`, the Potency result is “inactive”.
Still for that read-out and setting: next, `Cc1ccc(S(=O)(=O)NC(=O)NN2CC3CCCC3C2)cc1` (stereo not given): “inactive”.
Consider `O=C[C@@H](O)[C@H](O)[C@H](O)CO`, for which the Potency entry is “inactive”.
Take `C=COCCCCO`: the Potency entry was “inactive”.
